# Screens: PubChem, National Center for Advancing Translational Sciences (NCATS)
# MCF10A rerep = DNA re-replication induction in MCF 10a cells; MCF 10A DNA re-replication, Hoechst nuclear intensity, 48 h; Potency, µM (titrated, usually from 46.1 µM), for inactives: at the top dose activity, positive = re-replication, most hits filed as activators; 350,000 compounds, 2.9% hits; further: potency means the concentration at half of the fitted maximal effect; % of control where 0% means no effect; nearly all actives have a fitted effect of over 50% in size
# SW480 rereplic = induces DNA re-replication in SW480 colon adenocarcinoma cells. AID 624297. Potency, µM (top dose mostly 46.1 µM), inactives show top-dose re-replication activation, most hits filed as activators. 340,000 compounds, 1.8% hits. SW480 DNA re-replication, Hoechst DNA content imaging, 48 h; further: potency means the concentration at half of the fitted maximal effect; % of control where 0% means no effect; nearly all actives have a fitted effect of over 55% in size
#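 Image-based DNA-content assay: after two days of treatment, nuclei were labelled with the DNA dye Hoechst and imaged, and hits were compounds raising the count of nuclei showing high fluorescence intensity.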
# KB-V1 cytotox = kills drug-selected multidrug resistant KB-V1 cells; KB-V1 MDR cells viability, CellTiter-Glo, 72 h; Potency, µM (doses to about 46.1 µM), hits mostly cytotoxic; 400,000 compounds, 3.4% hits; further: potency means the concentration at half of the fitted maximal effect; on the % scale 0 is the no-effect control and ±100 the full control effect; nearly all actives have a fitted effect of over 60% in size
#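 Compound-treated KB-V1 multidrug-resistant cells, 72 h, 37 degrees C; viability by CellTiter-Glo. Fitted qHTS curves give the values.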
# IL-1B inflam inh = inhibitors of inflammasome signaling (IL-1 beta secretion); THP-1 LPS/ATP IL-1B secretion, AlphaLISA, 16 h; active compounds read low; activity change, % at 57.5 µM; 360,000 compounds, 4.7% hits; AID 743279; in the data active means activity change below about -50%; inconclusive means mostly about -30% to -49%; further: on the % scale 0 is the no-effect control and ±100 the full control effect
#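 THP-1 cells pretreated 1 hr with compounds (up to 57.5 uM final), then stimulated with LPS (250 ng/mL final) plus ATP (1.25 mM final); secreted IL-1B measured by AlphaLISA after 16 hr, decreased signal indicating inhibition.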
# KB-3-1 tox = kills parental KB-3-1 adenocarcinoma cells; Potency, µM (series often up to 46.1 µM), most hits filed as cytotoxic; 400,000 compounds, 1.4% hits; KB-3-1 viability, CellTiter-Glo ATP luminescence, 72 h; AID 1347075; further: potency means the concentration at half of the fitted maximal effect; on the % scale 0 is the no-effect control and ±100 the full control effect; nearly all actives have a fitted effect of over 60% in size
#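 Parental KB-3-1 adenocarcinoma cells in phenol-red-free DMEM with 10% FBS were pin-treated with compounds at several concentrations, incubated 72 h at 37 °C, and viability read by CellTiter-Glo luminescence; concentration-effect curves were fitted after normalization.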
# Active calls of the source: *; i = inactive; ? = inconclusive; · = no result shown; ! = not active in a repeat; [ ] = another dose, or the depositor's remark. Shown are actives, neighbours in structure and some others; about 9.9% of the full set was active somewhere. Unless noted, the call rests on the fitted dose curve; in most records, active means well fitted curve in the direction sought with a large enough effect; inconclusive means small, poorly fitted or top-dose-only effect, or another doubt; inactive means no such curve, though single readings can be large; an effect the other way counts as inactive or inconclusive.
SMILES,MCF10A rerep,SW480 rereplic,KB-V1 cytotox,IL-1B inflam inh,KB-3-1 tox
ClCc1nnc(-c2ccccc2)o1,?,?,i,-87.8*,i
COc1ccc(-c2cnc3c(NC=O)cc(-c4cc(OC)c(OC)c(OC)c4)cn23)cc1OC,·,·,23.1µM*,-27.9,?
O=C(CN1C(=O)c2ccccc2S1(=O)=O)Nc1cc(S(=O)(=O)N2CCCCC2)ccc1Cl,0.0%,-4.1%,i,0.6,i
COc1cccc(N2CCN(Cc3nc4scc(-c5ccccc5)c4c(=O)[nH]3)CC2)c1,10.3µM*,?,9.2µM*,33.0,?
COc1ccc(S(=O)(=O)n2nc(OCc3cccs3)cc2N)cc1,12.1%,-14.0%,20.6µM*,40.4,i
CSc1nsc(/C=C/Nc2ccc(C)c(C)c2)c1C#N,1.16µM*,18.4µM*,i,7.0,i
O=C1CCCN2N=C(SCC(=O)Nc3ccc([N+](=O)[O-])cc3)SC2=N1,5.17µM*,2.91µM*,i,0.2,i
COc1cc(/C=C/C=C2/CC/C(=C/C=C/c3ccc(O)c(OC)c3)C2=O)ccc1O,?,?,i,-91.9*,i
COc1ccc2nc(Nc3nc(CSc4nnnn4-c4ccccc4)cc(=O)[nH]3)nc(C)c2c1,-1.0%,-3.0%,16.4µM*,16.9,?
CCOC(=O)c1[nH]c(C)c(CCC(=O)NCc2ccc(OC(C)C)cc2)c1C,·,·,i,·,i
CC(CN1CCN(C)CC1)OC(=O)c1cccc(F)c1 (stereo not drawn),-1.4%,-1.9%,i,19.1,i
Cc1cccn2c(=O)c3cc(C(=O)NC4CCS(=O)(=O)C4)n(Cc4ccccc4)c3nc12 (stereo not drawn),13µM*,2.59µM*,i,1.3,i
OCCN1CCN(C2CCC(c3ccc(F)cc3)c3ccc(F)cc32)CC1 (stereo not drawn),20.6µM*,?,?,-75.7*,?
CC1CCN(CCOCCOc2ccccc2-c2ccccc2)CC1,?,26.7%,11.6µM*,?,i
COc1ccc(C2=NC(CO)(CO)CO2)cc1,-4.7%,-15.6%,i,26.7,i
O=S(=O)(Nc1nc2ccccc2nc1Nc1cccc(S(=O)(=O)N2CCCCC2)c1)c1ccccc1,?,14.3%,7.31µM*,-27.0,14.6µM*
O=C(CSc1ncc2c(n1)-c1cc(Cl)ccc1N(Cc1ccccc1)S2(=O)=O)Nc1ccc(F)cc1F,·,·,13µM*,·,i
CS/C(=N\S(=O)(=O)c1cccs1)Nc1ccc(Br)cc1F,23.1µM*!,-0.4%,?,-0.8,i
COC(=O)c1cc(C(=O)c2ccc(Cl)cc2Cl)cn1C,-0.2%,-11.3%,13µM*,0.0,?
O=C(NCCCN1CCOCC1)C(c1ccccc1)c1ccccc1,0.3%,1.0%,i,-8.7,i
Cc1ccc2nc(NC(=O)c3ccccn3)sc2c1,?,-0.1%,?,-101.9*,?
CCOC(=O)N1CCN(S(=O)(=O)c2ccc(OCC)c3ccccc23)CC1,?,14.4%,?,-79.7*,?
CC1CCCCN1C(=O)CCC(=O)Nc1nnc(C(F)(F)F)s1 (stereo not drawn),23.1µM*,?,i,29.3,i
CCN1CC(CN(C)Cc2cn(-c3ccc(C)cc3)nc2-c2cccc(C)c2)CC1=O (stereo not drawn),7.6%,0.0%,i,-86.2*,i
O=C(Cn1cnc2c(NCc3ccccc3)ncnc21)NCc1ccccc1,9.2µM*,11.6µM*,7.31µM*,85.2,2.91µM*
SMILES,MCF10A rerep,SW480 rereplic,KB-V1 cytotox,IL-1B inflam inh,KB-3-1 tox
O=Cc1cn(CCOc2ccccc2)c2ccccc12,-10.1%,-5.5%,i,7.1,i
COc1ccc2oc(C(=O)OCc3c(C)noc3C)c(C)c2c1,7.5%,3.2%,?,-107.0*,i
O=C(O)/C=C\C(=O)Nc1ccc(N2CCN(c3ccc(Cl)c(Cl)c3)CC2)cc1,4.0%,9.7%,i,-71.1*,i
COc1cc(NC(=O)c2cc(Cl)nnc2Cl)cc(OC)c1OC,23.6%,?,i,?,i
CCN(CC)CCN(C(=O)c1ccco1)c1nc2ccc(Cl)cc2s1,·,·,i,·,i
CCOC(=O)c1ccc(NC(=O)N2CCN(c3cccc(OC)c3)CC2)cc1,2.8%,0.9%,?,0.0,i
COc1cccc2c1C(=O)c1c(O)c3c(c(O)c1C2=O)CC(O)(C(=O)CO)CC3OC1CC(N(C)C)C(O)C(C)O1 (stereo not drawn),1.4%,-8.8%,13µM*,-100.1*,?
CCNC(=O)c1c(C)[nH]c(C(=O)OCC)c1C,-18.1%,?,?,72.0,i
COc1ccc(-c2cnc3c(NC=O)cc(-c4ccoc4)cn23)cc1OC,·,·,?,-22.6,?
COc1ccc(-c2oc3ncn4nc(-c5ccccc5Br)nc4c3c2-c2ccc(OC)cc2)cc1,·,·,i,·,i
CCCCC(NC(C)=O)c1nc2ccccc2n1CCC (stereo not drawn),1.1%,-0.9%,20.6µM*,16.3,i
CCOc1ccc(OCc2ccc(C(=O)N/N=C(\C)c3ccccn3)cc2)cc1,?,?,?,113.3,?
O=C(O)/C=C\C(=O)Nc1ccccc1C#Cc1ccc(Br)cc1,18.4µM*,?,i,-98.0*,?
CCOC(=O)C1(C)CCN1C(=O)/C=C/c1ccccc1 (stereo not drawn),·,·,i,22.9,i
O=C(NC1=NCCS1)c1cc(-c2cccnc2)nc2ccccc12,-4.2%,0.2%,?,1.3,i
COc1ccc(CSCC(=O)N/N=C/c2ccc(OCC(=O)N3CCCCC3)cc2)cc1,20.6µM*,?,i,-5.6,i
O=C(CSc1nc2ncccc2[nH]1)Nc1cc(F)ccc1F,·,·,i,·,i
CCCCOC(=O)Nc1ccc(N2CCCCC2)cc1,12.5%,-4.3%,?,-56.7*,i
COc1ccc(N2CCN(C(=O)c3cc(S(=O)(=O)N4CCC(C)CC4)cn3C)CC2)cc1,·,·,i,·,?
COc1cc2nc(NCc3ccc(C)cc3)n3nc(-c4ccccc4)nc3c2cc1OC,·,·,i,·,i
c1ccc(COc2cccc(-c3cc4nc(NCCOc5ccccc5)ccn4n3)c2)cc1,·,·,i,-29.8,i
CCC1(C)N=C(c2ccc3c(c2)OCO3)CC(c2ccccc2O)N1 (stereo not drawn),7.31µM*,14.6µM*,i,2.8,i
CCOC(=O)c1c(C)[nH]c(C(=O)COC(=O)c2oc3ccccc3c2C)c1C,23.8%,4.2%,i,-4.2,?
Cc1nn(-c2ccccc2)cc1/C=N/O,0.6%,1.5%,i,1.3,i
CCn1c2ccc(OC)cc2c2nc3ccccc3nc21,-2.2%,-3.5%,i,-10.1,i
